Bioassay records (PubChem)
Pol kappa inh-1 = qHTS for Inhibitors of Polymerase Kappa; Potency, µM (top dose mostly 107 µM), inactives show at the top dose activity, negative = inhibition, most hits filed as inhibitors; AID 588579, 2011; 0.53% of 400,000 active; DNA polymerase kappa (Homo sapiens), Q9UBT6; purified Pol kappa, fluorescent DNA synthesis assay, 10 min; note: % is set by controls: 0 for no effect and ±100 for the full control effect
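50 nM final substrate added after 15 min RT preincubation of 10 nM Pol kappa with compound; fluorescence read at 0 and 10 min.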
WRN helicase inh-1 = qHTS for Inhibitors of WRN Helicase | Bifunctional 3'-5' exonuclease/ATP-dependent helicase WRN (Homo sapiens), Q14191 | WRN helicase unwinding, fluorescent forked duplex, kinetic | Potency, µM (doses to about 114 µM), without a hit: at the top dose activity change, negative = inhibition, usual class: inhibitors | 0.46% of 360,000 active; note: % is set by controls: 0 for no effect and ±100 for the full control effect; nearly all actives have a fitted effect of over 55% in size
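Primary qHTS, 1536-well format. 20 nM WRN + compound, 15 min RT; start with 100 nM forked fluorophore/quencher duplex, 2 mM ATP (final); kinetic read ex 525/em 598 nm.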
POLI inh = qHTS for Inhibitors of Polymerase Iota. DNA polymerase iota (Homo sapiens), Q9UNA4. Pol iota fluorescent replication assay, 10 min. Potency, µM (doses to about 115 µM), without a hit: top-dose activity, negative = inhibition, hits mostly inhibitors. 1% of 390,000 active
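Pol iota at 10 nM preincubated 15 min with compounds at room temperature; reaction started with fluorescent substrate, 50 nM final. Fluorescence read kinetically at 0 and 10 min; buffer-only wells as negative control.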
Pol beta inh = qHTS Assay for Inhibitors of DNA Polymerase Beta; P06746; Pol beta primer extension/strand displacement, fluorescence kinetic; Potency, µM (series often up to 114 µM), without a hit: at the highest dose activity change, negative = inhibition, hits mostly inhibitors; 1.3% of 340,000 active; AID 485314, 2010; note: % is set by controls: 0 for no effect and ±100 for the full control effect
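Pol beta (10 nM) and compounds were preincubated 15 min at room temperature, then 50 nM substrate (final) started primer extension/strand displacement. Reads were taken at 0 and 10 min; concentration-response data were fitted to a four-parameter Hill equation.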
Pol eta inh-1 = qHTS for Inhibitors of Polymerase Eta. recombinant Pol eta, fluorescent DNA replication assay. AID 588591, 2011. DNA polymerase eta (Homo sapiens), Q9Y253. Potency, µM (doses to about 114 µM), for inactives: at the highest dose activity change, negative = inhibition, usual class: inhibitors. 1.2% of 390,000 active; note: % is set by controls: 0 for no effect and ±100 for the full control effect
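Fluorescent replication assay: 50 nM final substrate added after a 15 min room-temperature compound preincubation with 10 nM enzyme. Signal taken at 0 min and again at 10 min.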
FEN1 inh-1 = qHTS Assay for the Inhibitors of Human Flap endonuclease 1 (FEN1). P39748. Potency, µM (highest dose often 114 µM), without a hit: top-dose activity change, negative = inhibition, most hits filed as inhibitors. AID 588795, 2011. 0.35% of 390,000 active. Recombinant FEN1 flap cleavage, fluorescence, 15 min; note: % is set by controls: 0 for no effect and ±100 for the full control effect; nearly all actives have a fitted effect of over 65% in size
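Reaction started by adding substrate (50 nM final) to 10 nM enzyme after 15 min room-temperature compound preincubation. Reads at 0 and 15 min, with data normalized and fitted to a four-parameter Hill equation.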
TbPGK inh = qHTS for inhibitors of Phosphogylcerate Kinase: Hit Validation Screen. Potency, µM (series often up to 57.5 µM), without a hit: at the top dose activity change, negative = inhibition, actives largely listed as inhibitors. 79% of 500 active. TbPGK coupled GAPDH assay, Kinase-Glo luminescence. shares compounds with Pol kappa inh-1; note: % is set by controls: 0 for no effect and ±100 for the full control effect; nearly all actives have a fitted effect of over 65% in size
POLI cherry-pick = qHTS for Inhibitors of Polymerase Iota: Confirmatory Assay for Cherry-picked Compounds. Potency, µM, usual class: inhibitors. 77% of 1,500 active. Pol iota primer extension, TAMRA/BHQ fluorescence. shares compounds with Pol kappa inh-1
Pol kappa inh-2 = qHTS for Inhibitors of Polymerase Kappa: Confirmatory Assay for Cherry-picked Compounds; shares compounds with Pol eta inh-1; purified Pol-kappa, fluorescent strand-displacement substrate; Potency, µM, hits mostly inhibitors; 76% of 920 active; AID 720501, 2013
Pol eta inh-2 = qHTS for Inhibitors of Polymerase Eta: Confirmatory Assay for Cherry-picked Compounds; AID 720502, 2013; Pol eta primer extension, TAMRA/BHQ fluorescence, 10 min; Potency, µM, actives largely listed as inhibitors; shares compounds with Pol eta inh-1; 64% of 2,600 active
FEN1 inh-2 = qHTS Assay for the Inhibitors of FEN1: Confirmatory Assay for Cherry-picked Compounds | 79% of 880 active | FEN1 flap cleavage, TAMRA/BHQ2 fluorogenic DNA substrate | Potency, µM, actives largely listed as inhibitors | shares compounds with FEN1 inh-1; note: nearly all actives have a fitted effect of over 60% in size
WRN helicase inh-2 = qHTS for Inhibitors of WRN Helicase: Confirmatory Assay for Cherry-picked Compounds | shares compounds with WRN helicase inh-1 | WRN helicase DNA unwinding, fluorescence kinetic | Potency, µM (top dose mostly 57.1 µM), without a hit: top-dose activity, negative = inhibition, most hits filed as inhibitors | 63% of 610 active | AID 720497, 2013; note: nearly all actives have a fitted effect of over 65% in size
TO DNA binding = qHTS for Inhibitors of WRN Helicase: Thiazole Orange DNA Binding Counterscreen. Potency, µM (series often up to 57.1 µM), without a hit: top-dose activity change, negative = inhibition, actives largely listed as inhibitors. shares compounds with WRN helicase inh-1. thiazole orange DNA binding displacement, fluorescence. 10% of 610 active;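 note: drop in dye fluorescence marks compound binding to DNA; % is set by controls: 0 for no effect and ±100 for the full control effect; nearly all actives have a fitted effect of over 60% in size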
BLM counter = qHTS for Inhibitors of WRN Helicase: BLM Helicase Counterscreen for WRN Inhibitors; 60% of 610 active; Potency, µM (titrated, usually from 57.1 µM), inactives show at the top dose activity change, negative = inhibition, usual class: inhibitors; AID 720503, 2013; Recombinant BLM helicase DNA unwinding, red fluorescence; shares compounds with WRN helicase inh-1; note: nearly all actives have a fitted effect of over 60% in size
An asterisk follows results filed as active; u = inconclusive; x = not tested or not shown; [ ] = dose if it differs, or a comment. The list is not random: actives were taken first. Their share in the collection is about 2.4%. Calls come from the whole dose curve; as a rule, active = well fitted curve in the direction sought with a large enough effect; inconclusive = small, poorly fitted or top-dose-only effect, or another doubt; inactive = no such curve, though single readings can be large; an effect the other way counts as inactive or inconclusive. Potency is the fitted concentration of half-maximal effect.

SMILES	Pol kappa inh-1	WRN helicase inh-1	POLI inh	Pol beta inh	Pol eta inh-1	FEN1 inh-1	POLI cherry-pick	Pol eta inh-2	WRN helicase inh-2	TO DNA binding	BLM counter	others
Nc1nonc1-c1nc2ccccc2n1CC(=O)N/N=C/c1ccc(-c2cccc(C(=O)O)c2)o1	u	40µM*	18µM*	20µM*	18µM*	45µM*	75*	24*	24µM*	u	24µM*	FEN1 inh-2=38*
Cc1cc(NC(=O)CSc2cn(CCNC(=O)c3ccccc3)c3ccccc23)no1	11µM*	32µM*	u	19%	u	32µM*	8.4*	11*	12µM*	-14%	3.4µM*	TbPGK inh=1.2µM*;FEN1 inh-2=67*
O=C(O)c1ccc(-c2ccc(/C=c3/sc4nc5ccccc5n4c3=O)o2)cc1Cl	10µM*	u	3.2µM*	4µM*	1.6µM*	13µM*	15*	6*	x	x	x	TbPGK inh=12µM*;Pol kappa inh-2=3*;FEN1 inh-2=u
COCCN(C(=O)COC(=O)c1cc2c(s1)CCC2)c1c(N)n(Cc2ccccc2)c(=O)[nH]c1=O	4.5µM*	8.9µM*	3.2µM*	x	0.71µM*	40µM*	1.9*	2.1*	2.2µM*	u	0.43µM*	TbPGK inh=0.82µM*;FEN1 inh-2=76*
Cc1cc(=O)[nH]c(SCC(=O)NCc2ccco2)n1	35µM*	19µM*	8.9µM*	13µM*	3.2µM*	-12%	30*	19*	u	-5%	22µM*
O=C(/C=C/c1ccccc1)Nc1sc2c(c1C(=O)O)CCC2	u	-18%	u	5%	-10%	-2%	x	x	x	x	x
COc1ccc(C2Nc3ccccc3C(=O)N2Cc2ccco2)cc1COc1ccc(N)cc1 (stereo unspecified)	x	x	x	x	x	x	75*	85*	11µM*	u	3µM*
CCC(C(=O)Nc1cc(C)ccc1C)n1c(=O)c(C(F)(F)F)nc2ccccc21 (stereo unspecified)	-9%	x	1%	9%	-5%	20%	x	x	x	x	x
C/C(C/C(C)=C1/SC(=S)NC1=O)=C1\SC(=S)NC1=O	20µM*	28µM*	3.5µM*	16µM*	3.5µM*	13µM*	30*	6*	3.8µM*	-4%	u	FEN1 inh-2=19*
NC(=O)c1c(NC(=O)c2ccc([N+](=O)[O-])o2)sc2c1CCCC2	4%	4%	94%	62%	8%	0%	x	x	x	x	x
CCc1ccc2nc(N=C(N)N)nc(C)c2c1	-9%	79%	117%	-18%	-10%	u	x	x	x	x	x
Cc1ccc(CN2CCCn3nc(C(=O)NCc4ccc(OC(C)C)cc4)cc3C2=O)cc1	-9%[60.1 µM]	x	-1%	-30%	-17%	-6%	x	x	x	x	x
COc1ccc(OC)c(/C=N/NC(=O)c2[nH]ncc2Br)c1	-3%	4%	-7%[58.9 µM]	37%	-20%	3%	x	x	x	x	x
O=C(c1cnccn1)N1CCC2(CC1)CCN(c1cccc(-c3ccccc3)c1)CC2	-9%[60.1 µM]	x	x	x	x	x	x	x	x	x	x
Cc1n[nH]c(=S)n(NC(=O)/C=C/C(=O)Nn2c(=S)[nH]nc(C)c2=O)c1=O	8.9µM*	18µM*	u	20µM*	8.9µM*	45µM*	21*	9.5*	u	-15%	22µM*	TbPGK inh=21µM*;Pol kappa inh-2=9.5*
CCOc1ccc(NS(=O)(=O)c2ccc3[nH]cc(C(=O)NC4CCCC4)c(=O)c3c2)cc1	-33%	x	u	u	-5%	-7%	x	x	x	x	x
CCCCCCCCN1[C@@H](CC(=O)OC)c2ccc(/C=C/C(=O)OC)cc2S1(=O)=O	-39%	x	u	x	x	-13%	x	x	x	x	x
O=C(O)COc1ccc(/C=N/NC(=O)c2ccc(-c3csc(Nc4ccc(Cl)cc4)n3)cc2)cc1	7.9µM*	13µM*	2.8µM*	u	2.5µM*	u	3*	11*	4.3µM*	5.4µM*	0.86µM*	FEN1 inh-2=30*
NCc1cn(Cc2ccccc2)nc1-c1ccccc1	-17%	x	18%	x	x	6%	x	x	x	x	x
CC1(C)CC(NCCN2CCN(C3=CC(=C(C#N)C#N)CC(C)(C)C3)CC2)=CC(=C(C#N)C#N)C1	2%	-3%	79%	-13%	-5%	7%	x	x	x	x	x
CN1CCOc2cc(S(=O)(=O)N3CCN(c4nc(-c5cccs5)nc5ccccc45)CC3)ccc21	-20%	x	11%	x	x	6%	x	x	x	x	x
